The values below come from publication PMC5540273 (PLoS ONE, 2017).

Among the test systems are HCK; HIPK1; HIPK2; HIPK3; HIPK4; HPK1; HUNK; ICK; IGF1R; INSRR; INSR; IRAK1; IRAK3; IRAK4; ITK.
What all share (settings): concentration: 1 μM,replicates: in singlicate; n = 1
The subject of the next test is T1, HASPIN.
T1 construct: gene GSG2

A further test deals with T2, IKK-alpha.
T2 construct: gene CHUK

A further test has as its system T3, IKK-beta.
T3 construct: gene IKBKB

The next test deals with T4, IKK-epsilon.
T4 construct: gene IKBKE

Test [1] deals with JAK1(JH1domain-catalytic).
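Also: KINOMEscan kinase panel screen.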

As to `CN(c1ccc2c(c1)nc(NCc1ccc(F)cc1)n2C)c1ccnc(Nc2ccc(CS(C)(=O)=O)cc2)n1.Cl` [GW813244], the “%Inh” value came to 28% with HASPIN; 47% in the test on HCK; 53% in the test on HIPK1; 25% in the test with HIPK2; 47% with HIPK3; 79% in the test on HIPK4. The “%Inh” value in the test on HPK1 is 60%; in the test with HUNK it was 5%; with ICK it was 7%; with IGF1R, 13%; with IKK-alpha, 15%; in the test on IKK-beta, 0%. Moreover, the “%Inh” value in the test with IKK-epsilon is 0%; in the test with INSRR, 15%; in the test with INSR, 27%; in the test on IRAK1, 49%; in the test with IRAK3 it was 1%; in the test on IRAK4 it was 0%. Moreover, the “%Inh” value with ITK amounted to 0%; in test [1], 38%.

On to `Cl.Nc1n[nH]c2cc(-c3ccccn3)ccc12` [GSK2189892], for which the “%Inh” value came to 38% in the test on HASPIN; 0% in the test on HCK; 2% in the test with HIPK1; 0% with HIPK2; 5% in the test on HIPK3; 0% in the test with HIPK4. For the same compound, the “%Inh” value worked out at 38% with HPK1; 0% in the test with HUNK; 0% in the test with ICK; 5% in the test with IGF1R; 0% with IKK-alpha; 0% in the test with IKK-beta. Further, the “%Inh” value in the test with IKK-epsilon came out at 24%; with INSRR it was 0%; in the test on INSR it was 0%; in the test with IRAK1, 0%; with IRAK3, 6%; with IRAK4 it was 0%. For the same compound, the “%Inh” value is on record as 4% in the test with ITK and 10% in test [1].

As for `COc1cccc(OC)c1C(=O)Nc1cccc(-c2nn3ccccc3c2-c2ccnc(Nc3cccc(F)c3)n2)c1` [GSK361065], the “%Inh” value in the test on HASPIN was 0%; with HCK it was 30%; in the test on HIPK1 it was 31%; in the test with HIPK2 it was 0%; in the test on HIPK3, 0%; with HIPK4, 84%. In addition, the “%Inh” value is recorded as 2% with HPK1; 15% in the test on HUNK; 0% in the test on ICK; 7% with IGF1R; 0% with IKK-alpha; 0% in the test with IKK-beta. For the same compound, the “%Inh” value in the test on IKK-epsilon is given as 4%; in the test on INSRR it was 0%; with INSR, 0%; in the test with IRAK1 it was 0%; with IRAK3, 0%; in the test on IRAK4, 0%. In addition, the “%Inh” value in the test on ITK is recorded as 93.8%; in [1], 0%.

For the compound `FC(F)(F)c1cc(Br)cc(Nc2nccc(-c3cnn4ncccc34)n2)c1` [GW810578], the “%Inh” value with HASPIN worked out at 0%; in the test on HCK, 12%; in the test with HIPK1 it was 99.1%; in the test with HIPK2 it was 99.4%; in the test on HIPK3, 97.9%; in the test with HIPK4, 76%. Also, the “%Inh” value in the test with HPK1 amounted to 13%; in the test on HUNK it was 0%; in the test on ICK, 97.8%; in the test on IGF1R it was 0%; in the test on IKK-alpha it was 13%; with IKK-beta, 9%. Further, the “%Inh” value is given as 0% in the test on IKK-epsilon; 11% in the test with INSRR; 8% in the test with INSR; 92% in the test on IRAK1; 58% in the test on IRAK3; 0% with IRAK4. In addition, the “%Inh” value in the test with ITK is on record as 0%; in test [1], 3%.

Consider `COC(=O)c1cccc(NC(=O)NC2CCN(c3ccnc(NCc4ccc(F)cc4)n3)CC2)c1` [GSK1379860], for which the “%Inh” value is recorded as 17% in the test with HASPIN; 35% with HCK; 0% in the test with HIPK1; 47% in the test with HIPK2; 10% with HIPK3; 0% with HIPK4. Besides, the “%Inh” value in the test on HPK1 was determined as 24%; in the test on HUNK, 0%; with ICK, 0%; in the test on IGF1R, 0%; with IKK-alpha it was 26%; in the test on IKK-beta it was 8%. The “%Inh” value with IKK-epsilon is reported as 0%; in the test with INSRR it was 0%; in the test on INSR, 0%; in the test with IRAK1 it was 0%; with IRAK3, 0%; in the test on IRAK4, 12%. Also, the “%Inh” value with ITK came to 15%; in test [1] it was 8%.

With `Cn1ccc2ncnc(Oc3ccc(NC(=O)Nc4cc(C(C)(C)C)on4)c(Cl)c3)c21`, the “%Inh” value worked out at 5% in the test on HASPIN; 66% with HCK; 36% in the test on HIPK1; 34% in the test on HIPK2; 0% in the test on HIPK3; 28% in the test with HIPK4. Also, the “%Inh” value with HPK1 was 30%; with HUNK it was 2%; in the test with ICK it was 15%; in the test on IGF1R, 15%; in the test on IKK-alpha, 17%; in the test on IKK-beta, 9%. In addition, the “%Inh” value with IKK-epsilon was 0%; with INSRR it was 19%; in the test with INSR, 20%; in the test with IRAK1 it was 61%; with IRAK3 it was 17%; in the test on IRAK4, 33%. The “%Inh” value was found to be 16% with ITK and 6% in [1].

For `Cc1ccc2c(-c3ccnc(Nc4ccc(C(F)(F)F)cc4)n3)cnn2n1` [GW819776], the “%Inh” value with HASPIN came to 12%; in the test on HCK it was 30%; in the test with HIPK1, 89%; with HIPK2 it was 80%; in the test on HIPK3, 79%; in the test on HIPK4, 43%. Besides, the “%Inh” value is reported as 0% in the test on HPK1; 0% with HUNK; 66% in the test with ICK; 7% in the test on IGF1R; 38% in the test on IKK-alpha; 10% in the test on IKK-beta. Also, the “%Inh” value with IKK-epsilon is given as 0%; with INSRR, 1%; in the test on INSR, 14%; with IRAK1, 73%; in the test with IRAK3 it was 4%; in the test with IRAK4 it was 0%. Further, the “%Inh” value is given as 10% with ITK and 4% in test [1].

Take `O=C(Nc1n[nH]c2cc(-c3ccco3)ccc12)C1CC1` [SB-737447]: the “%Inh” value amounted to 0% in the test with HASPIN; 5% with HCK; 39% with HIPK1; 50% in the test on HIPK2; 31% in the test with HIPK3; 6% in the test with HIPK4. Further, the “%Inh” value in the test on HPK1 is reported as 3%; in the test on HUNK, 0%; in the test on ICK, 66%; in the test with IGF1R, 0%; in the test with IKK-alpha, 0%; in the test on IKK-beta, 0%. For the same compound, the “%Inh” value in the test with IKK-epsilon came out at 0%; with INSRR it was 5%; in the test on INSR, 2%; with IRAK1, 0%; in the test on IRAK3, 0%; in the test with IRAK4, 0%. Also, the “%Inh” value with ITK worked out at 0%; in test [1], 2%.
